This is an account of results in PubChem BioAssay (NCATS).

Values joined by “and” are separate entries in the source; they are usually repeats but may differ in a detail not shown here. Identical values can stand only once. Values without a mark were called inactive. Results filed as inconclusive are left out. Active and inactive are the calls of the source. Unless noted, calls come from the whole dose curve; as a rule, active = well fitted curve in the direction sought with a large enough effect; inconclusive = small, poorly fitted or top-dose-only effect, or another doubt; inactive = no such curve, though single readings can be large; an effect the other way counts as inactive or inconclusive.

Assay [1] can be described thus: Cell Viability - Hek293 (AID 427;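 active = compounds whose dose-response curve shows a full or clear partial loss of cell viability, called from curve shape rather than a numeric limit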;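 note: potency is the fitted concentration of half-maximal effect; cells exposed to compound for 40 hours at 37 °C before reading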). The settings on record: qHTS. The essentials:
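HEK293 cells in complete medium were exposed to compound for 40 hr at 37 °C, then cellular ATP was read by CellTiter-Glo luminescence. Data were normalized to DMSO (basal) and 100 uM tamoxifen (100% inhibition), and AC50 came from Hill fits.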
A general note: qHTS replaces the single test concentration by a dilution series.

Assay [2] can be described thus: Cell Viability - SK-N-SH (AID 435; calls by dose curve;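 note: potency is the fitted concentration of half-maximal effect; compound exposure lasted 40 h at 37 °C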). The conditions noted are these: SK-N-SH neuroblastoma cell viability qHTS. The essentials:
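Cells seeded at 1500 per well and incubated 5 hr at 37 °C. Compound added, then 40 hr at 37 °C. CellTiter-Glo added, 20 min at room temperature, luminescence read.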

Assay [3] in a line: Cell Viability - N2a (AID 540).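 For activity change, negative = cytotoxicity: plate controls were DMSO alone for no effect and tamoxifen control for full effect.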 Note: nearly all actives have a fitted effect of over 45% in size. Note: potency is the fitted concentration of half-maximal effect. The conditions noted are these: N2a mouse neuroblastoma cell viability; activity change, negative = cytotoxicity: at 92.2 µM (top of the series). A digest of the protocol: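 CellTiter-Glo ATP luminescence, read 20 min after reagent at room temperature, reported viability following 40 h compound treatment at 37 °C. N2a mouse neuroblastoma cells seeded 1500/well; Hill equation gave AC50.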

Assay [4] is described as follows: Cell Viability - LYMP2-009 (AID 968).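 Note: 0% = DMSO alone and the full-kill end = tetraoctylammonium bromide at 92 µM; nearly all actives have a fitted effect of over 55% in size.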
Assay [5] can be described thus: Cell Viability - LYMP2-015 (AID 971).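 Note: 0% = DMSO only and full effect = 92 µM tetraoctylammonium bromide; nearly all actives have a fitted effect of over 55% in size.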 The essentials:
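Cytotoxicity readout: decrease in intracellular ATP (CellTiter-Glo luminescence) in 2500 LYMP2-015 lymphoblastoid cells/well after 24 h compound exposure at 37 C. Concentration-response data fitted with the standard Hill equation to give AC50.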

Assay [6] can be described thus: Cell Viability - LYMP2-017 (AID 972). Note: % is set by controls: 0 for no effect and ±100 for the full control effect; nearly all actives have a fitted effect of over 55% in size. A digest of the protocol: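 CellTiter-Glo luminescence (cellular ATP, 30 min RT) measured cytotoxicity after 24 hr compound treatment at 37 C. Cells were a human lymphoblastoid line, LYMP2-017, plated at 2500/well and incubated 5 hr first; concentration-response fitted with Hill equation for AC50.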
Assay [7] can be described thus: Cell Viability - LYMP2-010 (AID 981). Note: % is set by controls: 0 for no effect and ±100 for the full control effect; nearly all actives have a fitted effect of over 55% in size. A digest of the protocol:
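CellTiter-Glo ATP luminescence measured cytotoxicity after 24 h compound exposure at 37 C. LYMP2-010 cells were seeded at 2500/well, with tetraoctylammonium bromide as control; concentration-response curves gave AC50 values by the Hill equation.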

A short description of assay [8]: Cell Viability - LYMP2-022 (AID 987).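 For viability change, negative = cytotoxic: 0% = DMSO alone and full effect = tetraoctylammonium bromide at 92 µM.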 Note: nearly all actives have a fitted effect of over 55% in size. Note: potency is the fitted concentration of half-maximal effect. A digest of the protocol: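 Cytotoxicity read as decreased cellular ATP (CellTiter-Glo luminescence, 30 min room temperature) after 24 hours compound exposure of 2500 lymphoblastoid LYMP2-022 cells/well at 37 C. Concentration-response data fitted with standard Hill equation for AC50.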
In assay [9] the target is Vitamin D3 receptor (Homo sapiens) (UniProt P11473). In words: qHTS assay for small molecule antagonists of vitamin D receptor signaling (AID 588541; calls by dose curve;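 note: receptor activated by calcitriol during compound treatment; % is set by controls: 0 for no effect and ±100 for the full control effect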). The essentials: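 VDR-UAS-bla HEK293T cells in 2% charcoal-stripped FBS were stimulated with 1-alpha,25-dihydroxyvitamin D3 (3 nM final) plus compound for 16 h at 37 C. The beta-lactamase CCF4 readout was normalized to 50 nM agonist and DMSO, and Hill fits gave IC50.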

Assay [10] shares this target. In words: qHTS assay for small molecule agonists of vitamin D receptor signaling (AID 588543; calls by dose curve; note: potency is the fitted concentration of half-maximal effect;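 for activation: 0% = DMSO basal and 100% = reference agonist control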). The essentials:
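qHTS in agonist mode: compound titrations stimulate a VDR-driven β-lactamase reporter in HEK293T cells over 16 h at 37 °C. Response normalized to 50 nM 1α,25-dihydroxyvitamin D3 = 100%, DMSO = 0%; Hill fitting gives EC50 and maximal response.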

The target in assay [11] is Thyroid hormone receptor beta (Homo sapiens) (UniProt P10828). In words: qHTS assay for small molecule agonists of thyroid hormone receptor beta signaling (AID 588545; calls by dose curve; note: potency is the fitted concentration of half-maximal effect;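 for activation: 0% = DMSO only and 100% = 10 nM T3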). A digest of the protocol: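 TR-UAS-bla-GripTite HEK 293 cells in medium with 2% charcoal/dextran FBS, 0.1 mM NEAA and 1 mM sodium pyruvate were treated with titrated compounds for 18 hrs at 37 C. Beta-lactamase reporter was read with CCF4 dye (ex 405, em 460/530 nm); EC50 from Hill fits.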

The nature of assay [12]: qHTS assay for small molecule agonists of the antioxidant response element (ARE) signaling pathway (AID 651741; active = well fitted activation curve with a large enough effect in the signal ratio; the % refers to the signal ratio; note: potency is the fitted concentration of half-maximal effect; for activation: % of control where 0% means no effect). The essentials: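 Stably integrated ARE-beta-lactamase reporter HepG2 cells; 16 h compound incubation, 37 C; LiveBLAzer FRET substrate 2 h at room temperature; fluorescence intensity.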
For assay [13], the target named is Tumor necrosis factor (Homo sapiens) (UniProt P01375). In words: qHTS assay to identify small molecules that stimulate Tumor Necrosis Factor-alpha (TNF-alpha) secretion (AID 651757; active = well fitted curve in the direction sought with a large enough effect in the signal ratio; the % refers to the signal ratio; note: 0% is about no effect). A digest of the protocol:
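Secreted TNF-alpha quantified by TR-FRET sandwich of two labeled anti-TNF-alpha antibodies, incubated 3 hr at room temperature. Preceded by 17 hr, 37 C compound treatment of THP-1 cells at 3000 cells/well.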

A short description of assay [14]: qHTS assay for environmental chemicals that activate the Aryl hydrocarbon Receptor (AhR) signaling pathway (AID 651777). For activation: % of control where 0% means no effect. Note: nearly all actives have a fitted effect of over 15% in size. Note: potency is the fitted concentration of half-maximal effect. The settings on record: 1A2-DRE human hepatoma cells, luciferase, 24 h; activation: hits give high values. A digest of the protocol:
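Following a 24 hr incubation with test chemicals at 37 C and 5% CO2, 1A2-DRE human hepatoma cells received One-Glo reagent; after 30 min at room temperature, luciferase output reflected CYP1A2 induction via AhR.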

The target in assay [15] is Nuclear receptor ROR-gamma (Homo sapiens) (UniProt P51449). In words: qHTS assay for small molecule antagonists of the retinoid-related orphan receptor gamma (ROR-gamma) signaling pathway (AID 651802). Note: nearly all actives have a fitted effect of over 60% in size. Note: potency is the fitted concentration of half-maximal effect. The essentials: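 Luminescence (One-Glo, 30 min RT) measured 16 h after compound addition and doxycycline induction at 37C. Reporter: RORE-luciferase under TET-inducible ROR-gamma in CHO cells.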

Assay [16] in a line: qHTS assay for small molecule agonists of the antioxidant response element (ARE) signaling pathway measured by Nrf2-dependant transcriptional activity (AID 720636; active = well fitted curve in the direction sought with a large enough effect in the repeat runs; an effect the other way counts as inactive or inconclusive; note: potency is the fitted concentration of half-maximal effect;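 for activation: HepG2 cells with an ARE-driven luciferase reporter; % of control where 0% means no effect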). A digest of the protocol:
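ONE-Glo luminescence, read 30 min after reagent addition at room temperature, reflected ARE reporter activity in HepG2 cells that had been incubated with compound for 16 hr at 37 C in 1% dialyzed FBS.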

Assay [17] has as its target Nuclear receptor subfamily 1 group I member 2 (Rattus norvegicus) (UniProt Q9R1A7). Briefly: qHTS assay for small molecule activators of the rat pregnane X receptor (rPXR) signaling pathway (AID 651751; call rule not given here; note: 0% is about no effect). The conditions noted are these: rPXR reporter cells, luciferase (One-Glo), 24 h.
Assay [18] in a line: qHTS assay for small molecule activators of the human pregnane X receptor (PXR) signaling pathway (AID 720659; call rule not given here; note: 0% is about no effect).
A short description of assay [19]: Cell Viability - SH-SY5Y (AID 544).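 For viability change, negative = cytotoxic: 0% = DMSO alone and -100% = 100 µM tamoxifen.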 Note: nearly all actives have a fitted effect of over 55% in size. Note: potency is the fitted concentration of half-maximal effect. The conditions noted are these: SH-SY5Y neuroblastoma cell viability; viability change, negative = cytotoxic: at 92.2 µM (top of the series). A digest of the protocol: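 Cytotoxicity measured via ATP-dependent luciferase luminescence (CellTiter-Glo) following 40 h, 37 °C exposure of 1500 SH-SY5Y cells per well. Concentration-response data were fitted with the standard Hill equation to give AC50.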

Sequence of Nuclear receptor subfamily 1 group I member 2 (Rattus norvegicus) (Q9R1A7 whole entry, looked up): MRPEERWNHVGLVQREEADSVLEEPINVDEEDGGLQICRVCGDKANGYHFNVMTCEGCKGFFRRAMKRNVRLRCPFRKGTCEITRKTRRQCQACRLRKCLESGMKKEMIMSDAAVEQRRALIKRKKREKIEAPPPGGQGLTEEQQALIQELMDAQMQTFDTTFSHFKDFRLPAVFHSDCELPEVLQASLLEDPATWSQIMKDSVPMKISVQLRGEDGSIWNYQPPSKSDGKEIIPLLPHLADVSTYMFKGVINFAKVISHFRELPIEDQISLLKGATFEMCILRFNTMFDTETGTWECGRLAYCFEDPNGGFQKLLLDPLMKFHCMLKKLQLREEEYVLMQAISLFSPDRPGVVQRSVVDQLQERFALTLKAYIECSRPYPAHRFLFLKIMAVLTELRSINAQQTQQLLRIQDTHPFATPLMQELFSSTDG
Sequence of Vitamin D3 receptor (Homo sapiens) (P11473 whole entry, looked up): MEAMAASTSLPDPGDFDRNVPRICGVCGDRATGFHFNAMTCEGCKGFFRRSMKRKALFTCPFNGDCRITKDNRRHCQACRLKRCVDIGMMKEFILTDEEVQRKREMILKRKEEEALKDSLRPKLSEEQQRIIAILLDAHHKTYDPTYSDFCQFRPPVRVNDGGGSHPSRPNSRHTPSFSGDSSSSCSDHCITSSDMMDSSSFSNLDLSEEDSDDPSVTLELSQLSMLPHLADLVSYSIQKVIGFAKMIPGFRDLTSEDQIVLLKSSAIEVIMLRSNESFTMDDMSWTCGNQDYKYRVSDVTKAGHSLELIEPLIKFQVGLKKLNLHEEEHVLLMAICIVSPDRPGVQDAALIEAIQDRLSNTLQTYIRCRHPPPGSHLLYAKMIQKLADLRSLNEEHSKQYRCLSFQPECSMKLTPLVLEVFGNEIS
Sequence of Thyroid hormone receptor beta (Homo sapiens) (P10828 whole entry, looked up): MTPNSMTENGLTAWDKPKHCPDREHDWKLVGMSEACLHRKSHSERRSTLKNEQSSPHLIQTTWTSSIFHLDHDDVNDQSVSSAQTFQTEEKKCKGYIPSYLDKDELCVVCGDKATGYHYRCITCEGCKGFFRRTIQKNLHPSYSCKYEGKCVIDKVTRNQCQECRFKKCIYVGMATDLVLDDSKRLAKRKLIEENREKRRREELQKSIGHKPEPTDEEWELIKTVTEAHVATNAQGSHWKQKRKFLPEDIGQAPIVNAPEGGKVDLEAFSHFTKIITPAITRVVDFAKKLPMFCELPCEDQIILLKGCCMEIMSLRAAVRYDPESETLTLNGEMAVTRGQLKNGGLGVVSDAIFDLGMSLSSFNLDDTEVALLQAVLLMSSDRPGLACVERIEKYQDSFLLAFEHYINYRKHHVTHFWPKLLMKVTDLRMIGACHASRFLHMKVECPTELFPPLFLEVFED
Sequence of Tumor necrosis factor (Homo sapiens) (P01375 whole entry, looked up): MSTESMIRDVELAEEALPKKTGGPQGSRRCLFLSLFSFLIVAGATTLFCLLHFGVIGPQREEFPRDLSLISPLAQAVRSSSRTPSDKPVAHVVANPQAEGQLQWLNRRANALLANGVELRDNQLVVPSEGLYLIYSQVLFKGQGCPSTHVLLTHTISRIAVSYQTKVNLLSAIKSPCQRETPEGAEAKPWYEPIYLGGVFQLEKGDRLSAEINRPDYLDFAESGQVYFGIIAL
Sequence of Nuclear receptor ROR-gamma (Homo sapiens) (P51449 whole entry, looked up): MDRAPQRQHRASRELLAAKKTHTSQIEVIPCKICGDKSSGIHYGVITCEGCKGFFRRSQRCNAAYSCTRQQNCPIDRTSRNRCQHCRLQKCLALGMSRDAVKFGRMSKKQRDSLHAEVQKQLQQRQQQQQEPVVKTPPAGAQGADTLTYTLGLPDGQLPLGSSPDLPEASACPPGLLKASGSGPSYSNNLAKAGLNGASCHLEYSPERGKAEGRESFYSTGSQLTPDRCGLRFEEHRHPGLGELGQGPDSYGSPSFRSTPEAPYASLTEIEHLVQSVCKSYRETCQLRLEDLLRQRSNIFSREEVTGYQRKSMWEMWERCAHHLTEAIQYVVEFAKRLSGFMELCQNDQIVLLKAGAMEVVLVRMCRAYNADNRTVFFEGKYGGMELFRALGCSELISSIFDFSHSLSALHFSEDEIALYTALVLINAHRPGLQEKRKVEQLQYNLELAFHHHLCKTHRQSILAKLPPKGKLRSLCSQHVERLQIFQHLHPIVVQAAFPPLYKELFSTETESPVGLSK

On to `c1ccc2c(c1)ccc1ccccc12`, for which the Potency in assay [1] and in assay [2] was over 92 µM each time. The activity change, negative = cytotoxicity in assay [3] is -13.8%. Moreover, the Potency entry in [4], in [5], in assay [6], in [7], in assay [8] and in assay [9] was “inactive” in each case. Also, the Potency result in [10], in [11], in assay [12], in assay [13], in assay [15] and in assay [16] was “inactive” throughout. Further, the activation in assay [14] is 0.646% and 0.0503%. Further, the max response in assay [17] is -1.82% and 1.55%. In addition, the call in [18] was inactive.

Regarding `CN(C)c1ccc(C(=N)c2ccc(N(C)C)cc2)cc1`, the Potency was 31.6 µM (active) in assay [3], 10 µM (active) in [19], 25.1 µM (active) in [8] and 5.31 µM (active) in [15]. Also, the Potency result in assay [9], in [10] and in [11] was “inactive” each time. Further, in [14], the activation is 13.1%.

As to `O=c1[nH]ncc2ccccc12`, the Potency in assay [1] and in assay [2] was over 92 µM throughout. Moreover, the activity change, negative = cytotoxicity in assay [3] is -2.98%. The viability change, negative = cytotoxic in assay [19] is -82.8% (active). The Potency entry in [4], in assay [5], in [6], in [7], in assay [8] and in [9] was “inactive” throughout. In addition, the Potency result in assay [10], in [11], in assay [12], in assay [13], in [15] and in assay [16] was “inactive” each time. The activation in assay [14] is 0.167%. The max response in assay [17] was -3.03%. In addition, the result in assay [18] was inactive.

Regarding `CCOc1ccc2nc(N)sc2c1`, the Potency in [1] is over 92 µM; in [2], over 92 µM; in [14], 10 µM (active). Also, the activity change, negative = cytotoxicity in [3] was -2.03%. Moreover, the Potency result in assay [19], in [4], in [5], in [6], in assay [7] and in [8] was “inactive” throughout. For the same compound, the Potency entry in assay [11] was “inactive”.

For `Nc1ccc(N=Nc2ccccc2)c(N)c1`, the Potency is over 92 µM in [1], over 92 µM in assay [2] and 42.2 µM (active) in assay [12]. Besides, the Potency entry in assay [4], in assay [5], in assay [6], in assay [7], in assay [8] and in assay [11] was “inactive” in each case. Besides, the Potency entry in assay [15] was “inactive”.

Take `CCN(CC)c1ccc2c(C)cc(=O)oc2c1`: the Potency in assay [1] was over 92 µM; in assay [2], over 92 µM; in assay [10] it was 44.7 µM (active); in [11], 22.4 µM (active); in [12], 37.6 µM (active). In addition, the activity change, negative = cytotoxicity in assay [3] is -15.7%. Also, the Potency entry in assay [19], in assay [4], in assay [5], in assay [6], in assay [7] and in assay [8] was “inactive” throughout. For the same compound, the Potency entry in [15] and in assay [16] was “inactive” each time. Also, the activation in assay [14] is 6.67%.

For the compound `O=[N+]([O-])c1cc(Cl)c(Cl)c(Cl)c1Cl`, in [3], the activity change, negative = cytotoxicity was -28%. For the same compound, the Potency is 31.6 µM (active) in assay [19], 29.8 µM (active) in assay [12], 33.5 µM (active) in assay [15] and 37.6 µM (active) in [16]. The Potency result in [9], in assay [10], in [11] and in assay [13] was “inactive” in each case. Moreover, the activation in [14] was -0.451%. The max response in [17] is 0.233%. Also, in assay [18], the outcome was inactive.

As for `Nc1ccccc1O`, the Potency in assay [1] was over 92 µM; in assay [2], over 92 µM; in [12], 13.3 µM (active). For the same compound, the Potency result in assay [4], in [6], in [9], in [10], in assay [11] and in assay [16] was “inactive” each time.

In the case of `Oc1ccc2c(c1)OCO2`, the Potency in [1] and in assay [2] was over 92 µM throughout. Besides, the Potency entry in [19], in assay [4], in assay [5], in assay [6], in assay [7] and in assay [8] was “inactive” each time. The Potency result in [9], in assay [10], in assay [11], in assay [12], in assay [13] and in [15] was “inactive” throughout. In addition, the Potency result in [16] is “inactive”. Besides, in assay [14], the activation was -0.0594%. Further, the max response in assay [17] is -0.719%. Besides, in [18], the outcome was inactive.

On to `Cc1cccnc1`, for which the Potency in assay [1] and in [2] was over 92 µM throughout. For the same compound, the Potency result in assay [19], in assay [4], in assay [5], in [6], in assay [7] and in assay [8] was “inactive” in each case. For the same compound, the Potency result in assay [9], in [10], in assay [12], in [13], in assay [15] and in assay [16] was “inactive” throughout. Moreover, the activation in assay [14] is 0.348%. Besides, in assay [17], the max response is -3.97%. Also, the call in assay [18] was inactive.

As to `c1ccc(CSCc2ccccc2)cc1`, the Potency in assay [1] and in assay [2] was over 92 µM each time. The activity change, negative = cytotoxicity in assay [3] was -17.4%. Further, the Potency entry in [19], in assay [4], in assay [5], in assay [6], in assay [7] and in assay [8] was “inactive” each time. Also, the Potency result in assay [9], in [10], in assay [11], in assay [12], in assay [13] and in assay [15] was “inactive” throughout. Also, in assay [16], the Potency result was “inactive”. Also, the activation in [14] was -0.759%. Further, the max response in [17] is -1.32%. Further, in assay [18], the compound was called inactive.
